MEKK2wt PB1 HTS – raises or lowers MEK5 binding to wildtype human MEKK2 PB1 domain; Q9Y2U5; bead flow cytometry, Alexa488-MEK5 binding to MEKK2 WT; actives lie on both sides; binding response (% of control), % at 10 µM; hit rate 1.1% among 290,000; AID 1531; in the data active means binding response below about 67% or above about 130%
GRK2 inh – human GRK2 inhibition via aptamer displacement; P25098; bead flow cytometry, FAM-aptamer displacement from GRK2; inhibition of aptamer binding, % at 10 µM; hit rate 0.59% among 330,000; AID 488847;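 active means inhibition of aptamer binding above 40%, roughly 3 SD of noise, on plates passing a quality check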;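 further: median bead fluorescence of bound FAM aptamer so fluorescent compounds give negative values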
MEKK2mut PB1 HTS – signal of MEK5 binding to mutant human MEKK2 PB1 domain; AID 1530; bead flow cytometry, Alexa488-MEK5 binding to MEKK2 mutant; percent response, % at 10 µM; hit rate 0.35% among 290,000; in the data active means percent response above about 24%, passing the limit was not always enough
Beta2AR agonist – human beta-2 adrenergic receptor agonism by FAP. P07550. Am2.2-beta2AR cells, FAP receptor internalization, flow cytometry. response, % (no concentration beside the values). hit rate 0.43% among 340,000. AID 504454;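 active means response above a set limit, near 3 SD of response in nonfluorescent compounds, cut at about 42% in these data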
Target sequence (P07550 whole entry, looked up): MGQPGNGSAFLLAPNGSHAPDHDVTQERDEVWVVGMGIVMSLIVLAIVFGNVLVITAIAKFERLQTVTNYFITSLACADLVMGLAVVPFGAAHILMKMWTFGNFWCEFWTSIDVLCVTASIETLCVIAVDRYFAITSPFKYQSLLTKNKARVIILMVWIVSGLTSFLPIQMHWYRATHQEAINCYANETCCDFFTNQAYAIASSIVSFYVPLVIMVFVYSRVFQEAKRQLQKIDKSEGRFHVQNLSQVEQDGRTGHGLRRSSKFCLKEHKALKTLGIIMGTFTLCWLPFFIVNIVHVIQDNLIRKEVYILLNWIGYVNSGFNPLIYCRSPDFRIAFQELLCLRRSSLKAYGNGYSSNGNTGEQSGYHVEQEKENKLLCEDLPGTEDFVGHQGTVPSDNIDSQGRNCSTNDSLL
MEKK3 PB1 HTS – modulators (inhibitors or enhancers) of MEK5 binding to human MEKK3 PB1 domain. Q99759. bead-based flow cytometry, Alexa488-MEK5 binding to MEKK3; actives lie on both sides; 0 = blocked by unlabeled MEK5, 100 = vehicle. binding response (% of control), % at 10 µM. hit rate 1.4% among 290,000. AID 1529;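 active means binding response more than 3 SD above or below the average of its plate-row segment, actives on both sides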;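 further: Alexa488 bead fluorescence after subtracting the streptavidin-only scavenger bead signal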
MEKK2wt confirm – raises or lowers MEK5 binding to wildtype human MEKK2, retest; shares compounds with MEKK3 PB1 HTS; bead flow cytometry, Alexa488-MEK5 binding to MEKK2 WT; actives lie on both sides; binding response (% of control), % at 10 µM; hit rate 2.4% among 5,900; in the data active means binding response below about 16% or above about 210%; inactive means in between
MEKK2mut confirm – signal of MEK5 binding to mutant human MEKK2, retest | percent response, % at 10 µM | shares compounds with MEKK3 PB1 HTS | bead flow cytometry, Alexa488-MEK5 binding to MEKK2 mutant | hit rate 2% among 5,900; in the data active means percent response mostly above about 71%, no sharp cut-off; inactive means mostly below about 38%;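 further: higher means compound restores mutant binding toward wildtype level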
MEKK3-MEK5 inh – MEKK3-MEK5 PB1 inhibition, single concentration confirmation | bead flow cytometry, Alexa488-MEK5 binding to MEKK3; stronger effect = lower value | hit rate 1.8% among 5,900 | binding response (% of control), % at 10 µM | shares compounds with MEKK3 PB1 HTS | AID 1894;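 active means binding response below 72% of control, or above a set upper limit, though filed actives all read lower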;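 further: 100% = DMSO only wells and 0% = binding blocked by excess unlabeled MEK5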
An asterisk follows results filed as active; i = inactive; x = no result given; [ ] = another dose, or the depositor's remark. In the library only some 2.9% were active in any assay of this set; here they are far more common.

SMILES | MEKK2wt PB1 HTS | GRK2 inh | MEKK2mut PB1 HTS | Beta2AR agonist | MEKK3 PB1 HTS | MEKK2wt confirm | MEKK2mut confirm | MEKK3-MEK5 inh
CN1CCN(CCCNCc2cn(CCC#N)c3ccccc23)CC1 | 168.0* | 0.0 | 25.0* | 0.9 | 106.0 | 151.0 | 29.0 | 107.0
CC1CCCC(C)N1CCCNC(=O)c1ccc2nc(N3CCOCC3)sc2c1 (configuration not stated) | 124.0 | 0.0 | 9.0 | -10.6 | 102.0 | x | x | x
Cc1ccccc1N1C(=O)c2cccc3cccc(c23)C1=O | 107.0 | 0.0 | 26.0* | -5.6 | 106.0 | 104.0 | 2.0 | 106.0
CCOC(=O)c1sc(NC(=O)CN2C(=O)C3CC=CCC3C2=O)nc1C (configuration not stated) | x | 0.0 | x | 1.1 | x | x | x | x
COc1cc(/C=N/N=C(N)N)ccc1OCc1ccccc1Cl | 229.0* | 0.0 | 35.0 | 53.7* | 117.0 | 189.0 | 41.0 | 101.0
CCCC(C)NC(=O)Cc1ccc(Br)cc1 (configuration not stated) | 108.0 | 2.0 | 0.0 | 6.5 | 140.0* | 102.0 | 2.0 | 99.0
CC(Oc1ccc(Br)cc1)C(=O)NCCCN1CCCC1=O (configuration not stated) | x | 3.0 | x | -0.8 | x | x | x | x
COCCNC(=O)c1ccc(C)c(NC(=O)C2=C(C)OCCS2)c1 | 100.0 | 5.0 | 0.0 | 7.6 | 105.0 | x | x | x
COc1ccc(CN(CC(=O)NCc2ccccc2)C(=O)c2csnn2)cc1 | 93.0 | 2.0 | -4.0 | -3.3 | 96.0 | x | x | x
O=C(NCc1nc(-c2ccc(C(F)(F)F)cc2)no1)Nc1cc(Cl)cc(Cl)c1 | 179.0* | 1.0 | 52.0* | 10.9 | 136.0* | 151.0 | 46.0 | 108.0
CCOc1cc(N2CCOCC2)c(OCC)cc1NC(=O)c1ccc(OC)cc1 | 102.0 | 1.0 | 1.0 | 0.5 | 108.0 | x | x | x
CCN(CC)c1ccc(/C=C(\C#N)C(=O)c2ccc(Br)cc2)cc1 | 148.0* | 0.0 | 153.0* | i | 123.0 | 49.0 | -48.0 | 85.0
OC(CNCCc1ccc(C(F)(F)F)cc1)COC(c1ccccc1)c1ccccc1 (configuration not stated) | 191.0* | 5.0 | 46.0* | 20.1 | 111.0 | 146.0 | 20.0 | 97.0
CCS(=O)(=O)Nc1cccc(C2=NN(S(=O)(=O)c3ccccc3)C(c3cccs3)C2)c1 (configuration not stated) | x | 3.0 | 106.0* | 10.9 | 21.0*[inhibitor] | 96.0 | -10.0 | 95.0
O=C(NN1C(=O)c2ccccc2C1=O)c1ccncc1 | 102.0 | 2.0 | 2.0 | -0.4 | 104.0 | x | x | x
Cc1ccc(C(C)C)c(OCC(=O)NNC(=O)Cn2[nH]c(=O)c3ccccc3c2=O)c1 | x | 0.0 | x | 6.6 | x | x | x | x
Cc1c(C(=O)N2CCCCC2)c(S(=O)(=O)N(C)Cc2ccco2)c(C)n1C | 102.0 | 1.0 | 3.0 | 0.9 | 102.0 | x | x | x
CCOC(=O)c1cnc2c(ccc3ccccc32)c1NCCCN(C)C | 151.0* | x | 9.0 | -1.2 | 111.0 | 129.0 | 16.0 | 102.0
COc1ccc(CNC(=S)Nc2cccc(C)c2C)cc1 | 82.0 | 0.0 | -11.0 | -8.3 | 78.0*[inhibitor] | 98.0 | -1.0 | 101.0
COc1cccc(C(=O)OC(C)C(=O)NCC2CCCCC2)c1 (configuration not stated) | x | 3.0 | x | -9.4 | x | x | x | x
COc1cccc(OC)c1C(=O)Nc1ccccc1Sc1ccccc1 | x | 0.0 | x | 0.9 | x | x | x | x
Clc1ccc(OCCCNCc2ccccc2)c2ccccc12 | 253.0* | 0.0 | 28.0* | 14.9 | 117.0 | 161.0 | 29.0 | 102.0
Cc1ccc(OCC(O)CN2C(=O)NC(C)(C)C2=O)cc1 (configuration not stated) | 90.0 | 3.0 | 8.0 | -3.1 | 73.0*[inhibitor] | 100.0 | -7.0 | 101.0
O=C(NNC(=S)Nc1cccc2ccccc12)c1cccc(Br)c1 | 85.0 | 0.0 | -7.0 | 10.8 | 80.0*[inhibitor] | 90.0 | -7.0 | 91.0
CC(C(=O)N1CCCC1)N(C)CC(=O)Nc1cccc(F)c1 (configuration not stated) | x | 0.0 | x | -5.0 | x | x | x | x
SMILES | MEKK2wt PB1 HTS | GRK2 inh | MEKK2mut PB1 HTS | Beta2AR agonist | MEKK3 PB1 HTS | MEKK2wt confirm | MEKK2mut confirm | MEKK3-MEK5 inh
Oc1c(C=Nc2cccc3cccnc23)sc2ccccc12 | 50.0*[inhibitor] | 0.0 | -14.0 | x | 82.0 | 62.0 | -24.0 | 89.0
O=C(N/N=C/c1cc(Cl)ccc1O)C(=O)Nc1ccccc1OC(F)(F)C(F)F | 98.0 | 4.0 | 3.0 | 14.7 | 105.0 | x | x | x
c1cc2c(cc1C1CCCCC1)c1c3n2CCN=C3CCC1 | 135.0* | 0.0 | 19.0 | 14.6 | 83.0 | 115.0 | 8.0 | 103.0
CC(C)(C)OC(=O)N1CCC(C(=O)Nc2cccc(C(=O)NCCCc3ccccc3)c2)CC1 | x | x | x | 2.2 | x | x | x | x
CC1(C)CC2CC(C)(CN2C(=O)C23CCC(C)(C(=O)C2)C3(C)C)C1 (configuration not stated) | 102.0 | 0.0 | 0.0 | -0.8 | 128.0* | 92.0 | -8.0 | 97.0
Oc1ccc(-n2cnnn2)cc1 | 77.0 | 6.0 | -5.0 | 6.2 | 71.0*[inhibitor] | 104.0 | 9.0 | 105.0
CC(C)COP(=O)(OCC(C)C)C(O)c1ccc2c(c1)OCO2 (configuration not stated) | 121.0 | 2.0 | 26.0 | 2.0 | 130.0* | 98.0 | -5.0 | 100.0
CN(C)c1ccc(C(=O)NN2C(=O)c3ccccc3C2=O)cc1 | 120.0 | 3.0 | 1.0 | -3.6 | 132.0* | 104.0 | 1.0 | 103.0
COc1cc2c(cc1OC)CN(C(=O)/C=C/c1cccs1)CC2 | 91.0 | 2.0 | -15.0 | 2.3 | 92.0 | x | x | x
Cn1c(=N)n(CC(=O)c2ccc(Cl)c(Cl)c2)c2ccccc21 | 123.0 | 0.0 | 9.0 | 4.2 | 109.0 | x | x | x
CCN(CC)CCNc1nc2cc(OC)c(OC)cc2c2nc(-c3ccccc3)nn12 | 143.0* | 2.0 | 10.0 | 7.0 | 108.0 | 111.0 | 3.0 | 95.0
C/C(=N\NC(=S)NCc1ccccc1)c1ccc(C)o1 | 105.0 | 2.0 | -1.0 | -2.3 | 103.0 | x | x | x
Cc1ccc(C(=O)NCCN2C3=NC[C@H](Cc4ccc(O)cc4)N3C[C@H]2Cc2ccc(O)cc2)cc1Br | 143.0* | 0.0 | 13.0 | -3.0 | 106.0 | 134.0 | 15.0 | 100.0
COc1ccc(C(=O)NC2CC2)cc1OC1CCN(Cc2ccc(NC(C)=O)cc2)CC1 | 104.0 | x | 2.0 | 1.6 | 101.0 | x | x | x
